Sampled rows, rich in hits. Any-hit rate of the full collection: about 4.7%.
PfHsp90 set2 – inhibits growth of yeast expressing Plasmodium falciparum Hsp90. S. cerevisiae expressing PfHsp90, BacTiter-Glo ATP, 48 h; yeast lacking PDR1 and PDR3 efflux regulators. inhibition, % at 9.4 µM. AID 504621. 310,000 compounds, 0.32% hits;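 active means every replicate shows inhibition above about 80%, whatever the replicate mean, limit read from the data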
tim10-1 inh – inhibits growth of tim10-1 mutant yeast; 330,000 compounds, 2.2% hits; S. cerevisiae tim10-1 ts strain growth, BacTiter-Glo, 24 h; inhibition, % at 20 µM;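 active means inhibition of at least 40%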;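 further: mutant grown at 25 °C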
EBI2 antag – blocks human EBI2 receptor beta-arrestin signaling. 360,000 compounds, 0.81% hits. AID 651636. P32249. inhibition, % at 5 µM. EBI2 beta-arrestin recruitment, luminescence, 7a,25-OHC stimulated; in the data active means inhibition above about 38%;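 further: enzyme fragment complementation signal reports receptor beta-arrestin coupling in cells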
Target sequence (P32249 whole entry, looked up, the tested form may be a part): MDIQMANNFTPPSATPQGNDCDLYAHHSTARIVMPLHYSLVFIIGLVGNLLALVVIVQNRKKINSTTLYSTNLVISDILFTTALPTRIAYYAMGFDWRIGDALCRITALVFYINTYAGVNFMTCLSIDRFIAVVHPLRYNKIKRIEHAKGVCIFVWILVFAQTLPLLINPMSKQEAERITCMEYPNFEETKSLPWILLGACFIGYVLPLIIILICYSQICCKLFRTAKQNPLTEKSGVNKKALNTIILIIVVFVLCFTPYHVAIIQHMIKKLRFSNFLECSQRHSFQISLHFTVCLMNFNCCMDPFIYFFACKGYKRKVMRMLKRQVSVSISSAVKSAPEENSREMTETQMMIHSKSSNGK
TIM10 inh – inhibits growth of TIM10 yeast strain | inhibition, % at 10 µM | S. cerevisiae TIM10 strain growth, BacTiter-Glo luminescence, 24 h | 330,000 compounds, 1.4% hits;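 active means inhibition of 40% or more at the single tested concentration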;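 further: wild-type TIM10 isogenic control strain grown at permissive 25 °C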
tim23-1 inh – growth inhibitors of tim23-1 mutant yeast. S. cerevisiae tim23-1 growth, BacTiter-Glo luminescence, 24 h. inhibition, % at 20 µM. 330,000 compounds, 1.3% hits. AID 463212;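 active means growth inhibition of the mutant yeast at or above 50%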;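 further: temperature-sensitive mutant grown at 25 °C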
SKKanGAS inh – blocks kanamycin growth of S. pyogenes SKKanGAS strain; BacTiter-Glo, 6 h; inhibition, % at 7.5 µM; 300,000 compounds, 1.3% hits; AID 1662;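 active means mean replicate score, as percent of positive control median, at least 50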;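 further: strain carries kanamycin resistance gene driven by streptokinase promoter and grows in 40 µg/ml kanamycin; loss of luminescence reflects streptokinase promoter inhibition or plain growth inhibition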
tim23-1 conf – confirmation of tim23-1 mutant yeast growth inhibitors; shares compounds with tim23-1 inh; S. cerevisiae tim23-1 growth, BacTiter-Glo luminescence, 24 h; inhibition, % at 20 µM; 4,400 compounds, 83% hits; AID 463218;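 active means inhibition above about 39% in either of two replicate wells at 20 µM, limit read from the data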;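 further: temperature-sensitive tim23-1 mutant grown at 25 °C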
Each line names hits and unclear results; the compound was inactive in the other large screens (follow-up assays come after a bar, where shown).

CC(C)NC(=S)N/N=C/C1=CCC2CC1C2(C)C (stereo not drawn)	tim23-1 inh 56 | tim23-1 conf inactive
C=CCn1c(COc2ccc(Cl)cc2)nnc1SCC(=O)N/N=C/c1cccc(O)c1	none
CCCCCCCC/C=C\CCCCCCCC(=O)O	none
CC(O)c1cccc(N=Cc2ccc3ccccc3c2O)c1 (stereo not drawn)	tim23-1 inh 54 | tim23-1 conf 42
CCNc1nc(N)c(C(=O)C23CC4CC(CC(C4)C2)C3)s1	tim23-1 inh 61 | tim23-1 conf 54
COc1cc(SC)ccc1C(=O)N1CCN(c2ccccc2F)CC1	none
Oc1ccc(Br)cc1C=Nc1ccc(Cl)cc1	none
COc1ccc(C2=NN(C(=O)c3cccs3)C(c3ccccc3O)C2)cc1 (stereo not drawn)	none
CCOc1ccc(C(Nc2cccnc2)c2cc(Cl)c3cccnc3c2O)cc1 (stereo not drawn)	PfHsp90 set2 106, tim23-1 inh 56 (no result: SKKanGAS inh) | tim23-1 conf 69
Cc1cccc(N2C(=O)c3ccc(C(=O)Nc4ccccn4)cc3C2=O)c1	none
Cc1cccc(NC(=S)NC(=O)c2ccco2)c1C	tim23-1 inh 56 | tim23-1 conf inactive
CCOC(=O)C1=C(C)Nc2nc(SCC)nn2C1c1ccc(OC)cc1 (stereo not drawn)	none
O=C(CN1CCCCC1)Nc1nnc(-c2ccc([N+](=O)[O-])cc2)s1	tim23-1 inh 91 | tim23-1 conf inactive
CC(C)N(Cc1ccccc1)S(=O)(=O)N(C)C	tim23-1 inh 76 | tim23-1 conf inactive
CC(=O)Nc1ccc(N2C(=O)CSC2c2cccc([N+](=O)[O-])c2)cc1 (stereo not drawn)	none
N#CCCN(C(=O)COC(=O)C1CCN(S(=O)(=O)c2ccccc2C(F)(F)F)CC1)c1ccccc1	none (no result: tim10-1 inh, TIM10 inh, tim23-1 inh, SKKanGAS inh)
COc1ccc(C2CC(=O)Oc3cc(C)c(Cl)c(C)c32)cc1 (stereo not drawn)	tim23-1 inh 51 (no result: SKKanGAS inh) | tim23-1 conf inactive
Oc1ccc(C=Nc2cccc3ccccc23)c(O)c1	none
COc1ccc(C(=O)/C=C/c2ccc(N(C)C)cc2)c(OC)c1	none
O=C(/C=C/c1ccccc1Cl)N(c1ccccn1)C1CCCCC1	none
Cc1nc2ccc(NC(=O)c3cccs3)cc2c(=O)n1Cc1ccc(Cl)cc1	tim23-1 inh 62 | tim23-1 conf 46
CC(C)NC1=C(Cl)C(=O)c2ccccc2C1=O	tim23-1 inh 54.7 | tim23-1 conf 45.5
Cc1cc2oc(=O)cc(-c3ccccc3)c2c(C)c1-c1ccc(CO)cc1	tim23-1 inh 53.5 (no result: SKKanGAS inh) | tim23-1 conf inactive
COC(=O)[C@@]1(C)[C@H]2C(=O)N(Cc3ccccc3)C(=O)[C@H]2[C@H]2CN=C(SCc3ccc(Cl)cc3)N21	tim23-1 inh 51 (no result: SKKanGAS inh) | tim23-1 conf inactive
Cc1ccc(NC(=O)CCSc2nnnn2-c2ccc3c(c2)OCO3)cc1C	none
O=C(OCc1ccccc1)N1CCC2CC1c1cc(NCCc3ccccc3)ccc12 (stereo not drawn)	none (no result: tim10-1 inh, TIM10 inh, tim23-1 inh, SKKanGAS inh)
O=C(c1ccc2oc(Cc3ccc(Cl)cc3)nc2c1)N1CCCCC1CCO (stereo not drawn)	none
Cc1nc(NC(=O)C2CC2)sc1C(=O)Nc1ccccc1	none
Cc1ccc(OCc2nnc(-c3ccc(Cl)cc3)o2)cc1	none
Cc1[nH]n(-c2nc(-c3ccccc3)cc(=O)[nH]2)c(=O)c1CCO	tim23-1 inh 87 | tim23-1 conf inactive
Cc1ccc(O)c(C(=O)c2cnn(C(=O)Cc3csc(C)n3)c2)c1	tim23-1 inh 59 (no result: SKKanGAS inh) | tim23-1 conf 57
COc1cccc(C(Nc2ccccn2)c2c(NC(=O)c3ccco3)sc(C)c2C)c1 (stereo not drawn)	none
COc1ccc(CC2=CC(=O)c3ccccc3C2=O)cc1	tim23-1 inh 66, SKKanGAS inh 66 | tim23-1 conf 75
O=C(CCCOc1cccc(Br)c1)NC1CCC(O)CC1 (stereo not drawn)	none
COc1ccc(Cl)cc1S(=O)(=O)NC(C)c1cnn(-c2ccccn2)c1C (stereo not drawn)	none (no result: PfHsp90 set2, tim10-1 inh, TIM10 inh, tim23-1 inh, SKKanGAS inh)
COc1ccc(N2CCN(CC(=O)c3ccccc3)CC2)cc1	none
CC(C)n1c2ccccc2c2nc3ccccc3nc21	tim23-1 inh 51 | tim23-1 conf 52
CCOC(=O)NNc1ccc2nonc2c1[N+](=O)[O-]	tim23-1 inh 56 (no result: EBI2 antag) | tim23-1 conf 69
c1ccc(SC23CCCCN(CCC2)[C@]32CO2)cc1 (stereo partly drawn)	none (no result: PfHsp90 set2, tim10-1 inh, TIM10 inh, tim23-1 inh, SKKanGAS inh)
COc1ccccc1CNC(=O)CCNC(=O)N1CC(=O)Nc2ccccc21	none
Oc1ccc2ccccc2c1C=Nc1ccccc1-c1nc2ccccc2[nH]1	tim23-1 inh 52 | tim23-1 conf 47
Cc1cn2c(-c3ccncc3)nnc2s1	none
O=C1OCCN1C(=O)[C@H]1[C@H](c2ccccc2)C(c2ccc(F)cc2)=NN1c1ccc(Br)cc1	none (no result: SKKanGAS inh)
Cc1cccc(N2C(=O)/C(=C\c3ccc(C(=O)O)cc3)c3ccccc3C2=O)c1	tim23-1 inh 56 (no result: PfHsp90 set2) | tim23-1 conf inactive
CC1CN(CC(=O)NCc2ccc(Cl)cc2)CC(C)O1 (stereo not drawn)	none
CCn1c(SCC(=O)Nc2oc(C)c3c(C)n[nH]c(=O)c23)nc2sc(C)c(C)c2c1=O	tim23-1 inh 55 | tim23-1 conf inactive
O=C(NNc1nc(N2CCOCC2)nc(N2CCOCC2)n1)Nc1ccc(Cl)cc1	none (no result: PfHsp90 set2, EBI2 antag)
CCCC(=O)NC(c1cccs1)c1cc(Cl)c2cccnc2c1O (stereo not drawn)	PfHsp90 set2 120, tim23-1 inh 56 (no result: SKKanGAS inh) | tim23-1 conf 69
COc1ccccc1[C@H]1C(c2ccc(F)cc2)=NN(c2ccccc2)[C@@H]1CO	tim23-1 inh 55 (no result: SKKanGAS inh) | tim23-1 conf inactive
Nc1nc2ccccc2n1/N=C/c1ccc(-c2ccccc2)o1	tim23-1 inh 55, SKKanGAS inh inconclusive | tim23-1 conf inactive
COc1ccc(OC)c(-c2csc(NC(=O)Cc3ccccc3F)n2)c1	tim23-1 inh 51 | tim23-1 conf 46
CC1(C)CC(=O)C(N=Nc2cccc([N+](=O)[O-])c2)=C(O)C1	tim23-1 inh 88 | tim23-1 conf 93
CCCCNC(=S)N/N=C/C1=CCC2CC1C2(C)C (stereo not drawn)	tim23-1 inh 53 | tim23-1 conf inactive
O=C(NCc1cccnc1)/C(=C\c1ccc(-c2ccc(Br)cc2)o1)S(=O)(=O)c1ccccc1	EBI2 antag 62, tim23-1 inh 52 | tim23-1 conf 63
CC(C)NC(=O)C1(C)CN(S(C)(=O)=O)CC(=O)N1CCc1ccccc1F (stereo not drawn)	none (no result: PfHsp90 set2, tim10-1 inh, TIM10 inh, tim23-1 inh, SKKanGAS inh)
COc1ccccc1C1CC(=O)Oc2cc(C)c(Br)c(C)c21 (stereo not drawn)	tim23-1 inh 60 (no result: SKKanGAS inh) | tim23-1 conf 42
CCOC(=O)Nc1ccc(C(=O)Oc2ccccc2)c(O)c1	tim23-1 inh 57 | tim23-1 conf 54
c1ccc(SCCOCCn2cncn2)cc1	none
